# Experimental data taken from the supplement of paper PMC8728848.
# Shown is part of a subset that was picked to be rich in the strongest signals.
# What was measured:
# Experiment in all cases: glycan array binding signal (z-score within array); higher = stronger binding
# Settings in all cases: glycan notation: IUPAC condensed, linker removed
# [1] = target: Fuc(a1-2)Gal(b1-3)GlcNAc(b1-2)Man(a1-3)[Fuc(a1-2)Gal(b1-3)GlcNAc(b1-2)Man(a1-6)]Man(b1-4)GlcNAc(b1-4)[Fuc(a1-6)]GlcNAc
# Method in brief: (§1)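 The Consortium for Functional Glycomics database supplied 3228 glycan arrays, of which those lacking an available protein sequence were dropped. The binding signal, a within-array Z-score, was averaged across arrays of the same protein sequence and across linkers. Negative scores can be read as non-binding.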
# [2] = target: Fuc(a1-2)Gal(b1-4)GlcNAc(b1-3)Gal(b1-4)GlcNAc(b1-2)Man(a1-3)[Fuc(a1-2)Gal(b1-4)GlcNAc(b1-3)Gal(b1-4)GlcNAc(b1-2)Man(a1-6)]Man(b1-4)GlcNAc(b1-4)GlcNAc
# Method in brief: as §1
# [3] = target: Fuc(a1-2)[Gal(a1-3)]Gal(b1-3)GlcNAc(b1-6)GalNAc
# Method in brief: as §1
# [4] = target: Fuc(a1-2)[Gal(a1-3)]Gal(b1-4)GlcNAc(b1-6)GalNAc
# Method in brief: as §1
# [5] = target: Fuc(a1-2)[GalNAc(a1-3)]Gal(b1-4)GlcNAc(b1-2)Man
# Method in brief: as §1
# [6] = target: Fuc(a1-2)[GalNAc(a1-3)]Gal(b1-4)GlcNAc(b1-6)GalNAc
# Method in brief: as §1
# [7] = target: Fuc(a1-2)[GalNAc(b1-3)]Gal
# Method in brief: as §1
# Gal(a1-3)Gal = target: Gal(a1-3)Gal
# Method in brief: as §1
# [8] = target: Gal(a1-3)Gal(b1-4)GlcNAc(b1-6)GalNAc
# Method in brief: as §1
# [9] = target: Gal(a1-3)Gal(b1-4)[Fuc(a1-3)]GlcNAc(b1-2)Man(a1-3)[Gal(a1-3)Gal(b1-4)[Fuc(a1-3)]GlcNAc(b1-2)Man(a1-6)]Man(b1-4)GlcNAc(b1-4)GlcNAc
# Method in brief: as §1
# Gal(a1-3)GalNAc = target: Gal(a1-3)GalNAc
# Method in brief: as §1
# [10] = target: Gal(a1-3)[Gal(a1-4)]Gal(b1-4)GlcNAc
# Method in brief: as §1
# Gal(a1-4)Gal(b1-4)Glc = target: Gal(a1-4)Gal(b1-4)Glc
# Method in brief: as §1
# [11] = target: Gal(b1-3)GlcNAc(b1-2)Man(a1-3)[Gal(b1-3)GlcNAc(b1-2)Man(a1-6)]Man(b1-4)GlcNAc(b1-4)[Fuc(a1-6)]GlcNAc
# Method in brief: as §1
# [12] = target: Gal(b1-3)GlcNAc(b1-6)Gal(b1-4)GlcNAc
# Method in brief: as §1
# [13] = target: Gal(b1-3)GlcNAc(b1-6)GalNAc
# Method in brief: as §1
# [14] = target: Gal(b1-3)[Fuc(a1-4)]GlcNAc(b1-3)Gal(b1-3)[Fuc(a1-4)]GlcNAc
# Method in brief: as §1
# [15] = target: Gal(b1-3)[Neu5Ac(a2-6)]GlcNAc(b1-4)Gal(b1-4)Glc
# Method in brief: as §1
# [16] = target: Gal(b1-4)GlcNAc(b1-2)Man(a1-3)[Gal(b1-4)GlcNAc(b1-2)Man(a1-6)][Gal(b1-4)GlcNAc(b1-4)]Man(b1-4)GlcNAc(b1-4)[Fuc(a1-6)]GlcNAc
# Method in brief: as §1
# [17] = target: Gal(b1-4)GlcNAc(b1-3)Gal(b1-4)GlcNAc(b1-2)[Gal(b1-4)GlcNAc(b1-3)Gal(b1-4)GlcNAc(b1-6)]Man(a1-6)[Gal(b1-4)GlcNAc(b1-3)Gal(b1-4)GlcNAc(b1-2)Man(a1-3)]Man(b1-4)GlcNAc(b1-4)[Fuc(a1-6)]GlcNAc
# Method in brief: as §1
# [18] = target: Gal(b1-4)GlcNAc(b1-3)Gal(b1-4)GlcNAc(b1-3)Gal(b1-4)GlcNAc(b1-2)[Gal(b1-4)GlcNAc(b1-3)Gal(b1-4)GlcNAc(b1-3)Gal(b1-4)GlcNAc(b1-6)]Man(a1-6)[Gal(b1-4)GlcNAc(b1-3)Gal(b1-4)GlcNAc(b1-3)Gal(b1-4)GlcNAc(b1-2)Man(a1-3)]Man(b1-4)GlcNAc(b1-4)[Fuc(a1-6)]GlcNAc
# Method in brief: as §1
# [19] = target: Gal(b1-4)GlcNAc(b1-3)Gal(b1-4)GlcNAc(b1-3)Gal(b1-4)GlcNAc(b1-3)Gal(b1-4)GlcNAc(b1-2)[Gal(b1-4)GlcNAc(b1-3)Gal(b1-4)GlcNAc(b1-3)Gal(b1-4)GlcNAc(b1-3)Gal(b1-4)GlcNAc(b1-6)]Man(a1-6)[Gal(b1-4)GlcNAc(b1-3)Gal(b1-4)GlcNAc(b1-3)Gal(b1-4)GlcNAc(b1-3)Gal(b1-4)GlcNAc(b1-2)Man(a1-3)]Man(b1-4)GlcNAc(b1-4)[Fuc(a1-6)]GlcNAc
# Method in brief: as §1
# [20] = target: Gal(b1-4)GlcNAc(b1-3)Gal(b1-4)GlcNAc(b1-3)Gal(b1-4)GlcNAc(b1-3)Gal(b1-4)GlcNAc(b1-3)Gal(b1-4)GlcNAc(b1-3)Gal(b1-4)GlcNAc(b1-2)Man(a1-3)[Gal(b1-4)GlcNAc(b1-3)Gal(b1-4)GlcNAc(b1-3)Gal(b1-4)GlcNAc(b1-3)Gal(b1-4)GlcNAc(b1-3)Gal(b1-4)GlcNAc(b1-3)Gal(b1-4)GlcNAc(b1-2)Man(a1-6)]Man(b1-4)GlcNAc(b1-4)GlcNAc
# Method in brief: as §1
# [21] = target: Gal(b1-4)GlcNAc(b1-6)[Gal(b1-4)GlcNAc(b1-3)]GalNAc
# Method in brief: as §1
# Gal3S(b1-3)GalNAc = target: Gal3S(b1-3)GalNAc
# Method in brief: as §1
# [22] = target: Gal3S(b1-4)[Fuc(a1-3)]GlcNAc6S
# Method in brief: as §1
# GalNAc(b1-3)Gal = target: GalNAc(b1-3)Gal
# Method in brief: as §1
binder,measurement,setting,value
DC-ASGPR L+GEE (Homo sapiens) (protein) MTRTYENFQYLENKVKVQGFKNGPLPLQSLLQRLRSGPCHLLLSLGLGLLLLVIICVVGFQNSKFQRDLVTLRTDFSNFTSNTVAEIQALTSQGSSLEETIASLKAEVEGFKQERQAGVSELQEHTTQKAHLGHCPHCPSVCVPVHSEMLLRVQQLVQDLKKLTCQVATLNNNGEEASTEGTCCPVNWVEHQDSCYWFSHSGMSWAEAEKYCQLKNAHLVVINSREEQNFVQKYLGSAYTWMGLSDPEGAWKWVDGTDYATGFQNWKPGQPDDWQGHGLGGGEDCAHFHPDGRWNDDVCQRPYHWVCEAGLGQTSQESH,glycan array binding signal (z-score),[1],-0.314
same,glycan array binding signal (z-score),[2],0.538
same,glycan array binding signal (z-score),[3],2.67
same,glycan array binding signal (z-score),[4],-0.492
same,glycan array binding signal (z-score),[5],0.54
same,glycan array binding signal (z-score),[6],3.41
same,glycan array binding signal (z-score),[7],3.61
same,glycan array binding signal (z-score),Gal(a1-3)Gal,0.243
same,glycan array binding signal (z-score),[8],3.21
same,glycan array binding signal (z-score),[9],0.091
same,glycan array binding signal (z-score),Gal(a1-3)GalNAc,-0.254
same,glycan array binding signal (z-score),[10],-0.371
same,glycan array binding signal (z-score),Gal(a1-4)Gal(b1-4)Glc,-0.702
same,glycan array binding signal (z-score),[11],-0.527
same,glycan array binding signal (z-score),[12],-0.073
same,glycan array binding signal (z-score),[13],3.3
same,glycan array binding signal (z-score),[14],-0.093
same,glycan array binding signal (z-score),[15],-0.382
same,glycan array binding signal (z-score),[16],-0.406
same,glycan array binding signal (z-score),[17],-0.323
same,glycan array binding signal (z-score),[18],0.024
same,glycan array binding signal (z-score),[19],2.52
same,glycan array binding signal (z-score),[20],0.991
same,glycan array binding signal (z-score),[21],-0.432
same,glycan array binding signal (z-score),Gal3S(b1-3)GalNAc,0.442
same,glycan array binding signal (z-score),[22],0.135
same,glycan array binding signal (z-score),GalNAc(b1-3)Gal,3.04
